Compound activity from PubChem.
CaV13 ICDI inh: Disruptors of the CACNA1D IQ motif to Ca2+-dependent inactivation inhibitor domain association, primary screening, Förster resonance energy transfer in intact living …; 340,000 tested, 0.098% active; inhibition, % at 12.3 µM; HEK cells, CFP/YFP FRET ICDI-IQ, plate reader, 10 min; percent FRET-ratio fall versus neutral wells; AID 743397;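 active = mean replicate inhibition of at least 30% and at least 1% of replicates passing that level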
Vif imaging: HIV Vif inhibition; HEK293T cells, Vif self-association by quenched fluorescence, imaging, 24 h; inhibition, % at 7.49 µM; 340,000 tested, 0.35% active; AID 602346; in the data active = inhibition above about 50%, passing the limit was not always enough
DSG3 Ab inh: human desmoglein-3 autoantibody binding inhibition; 310,000 tested, 0.48% active; DSG3-coupled beads, scFv-anti-DSG3-GFP binding, flow cytometry; stronger effect = lower value; binding (percent of control), % at 10 µM;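 active = binding more than 3 SD below its plate's average and above zero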;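 note: hits lower antibody fragment binding to DSG3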
NSD2 HMT inh: inhibitors of human histone methyltransferase NSD2. O96028. NSD2 peptide methylation, AlphaScreen, 120 min. inhibition, % at 12.5 µM. 310,000 tested, 0.54% active. AID 743445; in the data active = inhibition above about 50%
Glyco luc inh: N-linked glycosylation inhibition. D54 ERlucT glycosylation luciferase reporter, 24 h; percent of 100 nM tunicamycin response. reporter increase, % at 12.5 µM. 360,000 tested, 0.23% active. AID 588692;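 active = mean luciferase reporter signal, scaled so untreated is 0 and the glycosylation-blocking control 100, at or above a set limit in every replicate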;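 note: luciferase carries N-glycosylation sites so blocking glycosylation raises the light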
ATG4B inhibitor: ATG4B (human) cysteine protease inhibition | Q9Y4P1 | ATG4B cleavage of LC3-PLA2, NBD-HPC fluorescence, 1 h | inhibition, % at 8.33 µM | 340,000 tested, 0.51% active | AID 504462; in the data active = inhibition above about 40%
A number is an active result; . = inactive; ? = inconclusive; / = no result given; + = active, no number. In the library only some 1.9% were active in any assay of this set; here they are far more common.

SMILES | CaV13 ICDI inh | Vif imaging | DSG3 Ab inh | NSD2 HMT inh | Glyco luc inh | ATG4B inhibitor
Cc1cccc(NC(=O)Cn2cc(C(=O)C3CC3)c3ccccc32)c1C | . | . | -14.4 | . | . | .
O=C(NCc1ccccc1)C1CCCC1 | / | / | / | . | / | /
C/C(=N/NC(=O)Cc1cccc2ccccc12)c1cccs1 | . | . | . | . | . | .
Cc1ccc(NC(=O)COC(=O)C(NS(=O)(=O)c2ccc(Cl)cc2)C(C)O)cc1C (stereo not drawn) | . | . | . | . | . | .
COc1ccc2c(c1)[C@H]1[C@H](CO2)[C@H](c2ccccc2)[C@]2(C)C(=O)Nc3ccc(C)cc3C(=O)N12 | . | . | . | / | 57.8 | .
Cc1ccc(C(=O)NNC(=O)c2csc(N3CCOCC3)n2)o1 | . | . | 96 | . | . | .
Cc1cc(C)c(S(=O)(=O)N2CCN(S(=O)(=O)N3CCOCC3)CC2)c(C)c1 | . | 67.6 | / | . | . | .
O=P1(O)CC2=C(CC=CC2)C1 | . | . | . | . | . | /
COc1ccc(S(=O)(=O)N2CCCC2CNC(=O)C(=O)NC2CCCC2)cc1 (stereo not drawn) | 31 | . | . | . | . | /
O=C(N/N=C/c1ccc(F)cc1)c1cc(-c2ccco2)nc2ccccc12 | . | . | 28 | . | . | .
NC(=O)c1ccsc1NC(=O)COC(=O)c1cnccn1 | . | . | 80 | . | . | .
COC(=O)c1ccc(=O)c2nc3/c(=C/O)c(O)cc(=O)c3[nH]c12 | / | . | 50 | / | . | .
CCOC(=O)C[C@@H](C#N)NC(=O)[C@@H]1CCCN1C(=O)[C@@H](NC(=O)c1ccc(N)c(Cl)c1)C(C)(C)C | . | 76 | / | / | . | /
CCC(=O)N1CCN(c2ccc(NC(=O)c3ccc([N+](=O)[O-])o3)cc2)CC1 | . | 73 | . | . | . | .
CCOC(=O)CCCN1CC(O)=C(c2nc(-c3ccc(Cl)cc3)cs2)C1=N | . | . | 96 | . | . | .
COc1ccc(-c2csc3ncnc(N4CCN(S(=O)(=O)c5cccs5)CC4)c23)cc1 | . | . | . | . | . | .
O=C(NCCCN1CCCC1)c1ccc(Cn2c(=S)[nH]c3ccc(Br)cc3c2=O)cc1 | . | / | / | . | / | /
CCOC(=O)N1CCN(C(=O)CNC(=O)C23CC4CC(CC(C4)C2)C3)CC1 | . | . | . | . | . | .
Cn1cnc(S(=O)(=O)Nc2ccc(OC(F)(F)F)cc2)c1 | + | . | . | . | . | .
CCCCC(C(=O)NCCC(C)C)N(CCCN1CCOCC1)C(=O)c1snc(C(N)=O)c1N (stereo not drawn) | . | ? | . | . | . | .
C[C@H](NC(=O)c1nc[nH]c1C(=O)NC1CCNCC1)C(=O)OC(C)(C)C | . | . | . | / | . | .
CCOC(=O)C1(CC)NC(c2ccc(N(C)C)cc2)C2C(=O)N(C)C(=O)C21 (stereo not drawn) | . | . | . | . | . | .
COc1ccc(Cn2cc3c(-c4ccc(F)cc4)nnc-3c3cc(OC)c(OC)cc32)cc1 | . | . | . | / | . | .
COc1ccc(C(=O)NC(=S)Nc2ccc(N3CCCC3)cc2)cc1 | . | . | 19 | . | . | .
Cc1ccc(-c2nc3ncccc3o2)cc1NC(=O)c1ccc2c(c1)OCO2 | . | 51 | . | . | . | .
SMILES | CaV13 ICDI inh | Vif imaging | DSG3 Ab inh | NSD2 HMT inh | Glyco luc inh | ATG4B inhibitor
Cc1ccc(NC(=O)Cn2nc(C(=O)O)c3ccccc3c2=O)cc1S(=O)(=O)N1CCOCC1 | . | . | . | . | . | .
CCN(c1ccccc1)S(=O)(=O)c1ccc(Cl)c(NC(=O)c2ccc(=O)[nH]n2)c1 | . | . | 21 | . | . | .
O=C(CN1CCCC1)N1c2ccccc2Sc2ccc(Cl)cc21 | . | . | . | . | . | .
C[C@@]12C(=O)Nc3ccc(F)cc3C(=O)N1[C@H]1c3cc(Br)ccc3OC[C@@H]1[C@@H]2c1ccccc1 | . | . | . | / | . | .
Cc1ccn(C(=O)c2ccc(NC(=O)C3CC3)cc2)n1 | . | . | 73.5 | / | . | .
COc1cc(S(=O)(=O)NCc2ccncc2)c(OC)cc1C | . | 51 | . | . | . | .
Cc1cccc(C)c1NC(=O)CNC(=O)C1CC(=O)N(Cc2ccccc2)C1 (stereo not drawn) | . | . | . | . | . | .
Cc1ccc(/C=C2\CCC(C3CCCC3)C2=O)cc1 (stereo not drawn) | . | . | . | . | . | .
O=C(NC(=S)NCc1ccccc1)C1CC1 | . | . | 24.8 | . | . | .
c1ccc(CNc2ncnc3c2cnn3-c2ccccc2)cc1 | . | . | . | . | 26 | .
CC(NC(=O)c1ccccc1NC(=O)c1ccccc1)C(=O)N1CCOCC1 (stereo not drawn) | . | . | . | . | . | .
CCCn1c(=O)[nH]c(=O)c2c1nc(-c1cc([N+](=O)[O-])ccc1Cl)n2CCOC | . | 65 | . | . | . | .
CC1CN(c2sc(S(C)(=O)=O)nc2S(=O)(=O)c2ccc(Cl)cc2)CC(C)O1 (stereo not drawn) | . | . | 75 | . | . | .
CCc1ccc(Oc2coc3cc(OCC(=O)Nc4cc(C)ccc4C)ccc3c2=O)cc1 | . | . | . | . | 66 | .
COc1cccc(-n2nnc3c(=O)n(CC(=O)NC4CCCC4)cnc32)c1 | . | . | . | . | . | .
CC(C)CSc1nnc(-c2ccco2)n1C | / | / | / | . | / | /
COc1ccc2c(c1)[C@H]1[C@H](CO2)[C@H](c2ccccc2)[C@]2(C)C(=O)Nc3ccc(F)cc3C(=O)N12 | . | . | / | / | 51.4 | .
COc1ccc(-n2c(=O)cc(N3CCOCC3)[nH]c2=O)cc1 | . | . | . | . | . | .
COc1ccccc1OCCCCCc1c(C)n[nH]c1C | . | . | . | . | . | .
Cn1nc(C(=O)Nc2ccc(S(=O)(=O)N3CCOCC3)cc2)c2ccccc2c1=O | . | . | 84 | . | . | .
Fc1ccc(CNc2ncnc3c2cnn3-c2ccccc2)cc1 | . | . | . | / | . | .
COc1ccc(CC(=O)N(Cc2ccccc2)c2ccc(C)cc2)cc1OC | . | . | . | . | 31 | .
O=C1Nc2ccccc2SC(c2ccccc2)C1O (stereo not drawn) | . | / | . | . | . | .
COc1ccc(OC)c2c1C(=O)c1ccccc1C2=O | . | / | / | . | / | .
Cc1ccc(NC(=O)c2sc(Cl)nc2C)c(C)c1 | . | . | . | . | . | .
Cc1noc(C)c1COc1ccc(C(=O)NNC(=O)c2ccccc2F)cc1 | / | . | . | . | 27 | .
CC(=O)CSc1nnc(-c2ccc3c(c2)OCO3)o1 | . | . | / | / | . | .
Cc1cccc(N2C(=O)/C(=C/c3cccnc3)SC2=S)c1 | . | . | . | . | . | .
